Results taken from PubChem BioAssay AID504444 (National Center for Advancing Translational Sciences (NCATS), 2011).
Among all 360,000 compounds or so, about 7,500 (2.1%) were called active. Another 20% or so got no clear call; they are omitted. Shown is part of a subset that was picked to be rich in actives. Values without a mark were called inactive. Calls follow the shape of the dose curve; as a rule, active = well fitted inhibition curve with a large enough effect; inconclusive = small, poorly fitted or top-dose-only effect, or effect the other way; inactive = flat fitted curve, though single readings scatter.

Assay: Nrf2 qHTS screen for inhibitors; also: nearly all actives have a fitted effect of over 60% in size
Conditions: A549 ARE-Fluc reporter, luciferase luminescence, 18-24 h; series mostly up to 46 µM; activity change, negative = inhibition: at the top concentration
From the text: NIH Molecular Libraries Probe Production Network [MLPCN]
NIH Chemical Genomics Center [NCGC]
Assay Provider: Shyam Biswal, Johns Hopkins University
Nrf2 is a transcription factor that maintains cellular redox homoestasis and protects cells from xenobiotics. Nrf2 binds to the antioxidant response element (ARE) to induce gene expression of a broad spectrum of genes that encode for antioxidants. […] Finding a small molecule that act as an inhibitor of Nrf2 function would represent a novel therapeutic target that could lead to improvement in survival of patients undergoing chemo- and/or radio- therapy.
This is the Nrf2 activity measured in the luminescent read.
1. Shibata, T., et al., Genetic Alteration of Keap1 Confers Constitutive Nrf2 Activation and Resistance to Chemotherapy in Gallbladder Cancer. Gastroenterology, 2008.
2. Sjoblom, T., et al., The consensus coding sequences of human breast and colorectal cancers. Science, 2006. 314(5797): p. 268-74.
NCGC Assay Protocol Summary:
A concentration-response assay was performed with A549 ARE_Fluc cells which are suspended in 5% FBS OPTI-MEM. Five uL were dispensed into 1536-well white TC-treated plate using the Kalypsys dispenser to achieve a density of 5000 cells/well in all columns except column 1. The plate is incubated at 37deg C at 5% CO2 for 2 hours before 23 nL of compounds are added with the Kalypsys pin tool equipped with a 1,536-pin array containing 10-nL slotted pins (FP1S10, 0.457-mm diameter, 50.8 mm long; V&P Scientific). The control compounds Budesonide and Staurosporine are both added at a concentration of 2mM and Budesonide is also added as a 1:10 titration, starting at 200uM, to achieve dose-response. After an 18-24 hour incubation at 37deg C at 5% CO2, 5ul of medium is added to column 1. Afterwards 1ul of 5x of CellTiter-Fluor (Promega) is added to every well. The plate is then incubated at 37deg C at 5% CO2 for 30 minutes before they are read on the ViewLux (Perkin Elmer) for a fluorescent read Ex=405(10)/Em=525(10) for a 3 second exposure, 2x binning, and high gain. Then 3 uL of 3x BugLite is dispensed into all wells and the plate is incubated at ambient room temperature for 15 minutes. Afterwards another ViewLux read is performed using the clear filter to get a luminescent read with the settings of 40 second exposure, 2x binning, and high gain. Cytotoxicity is assessed through the first fluorescent read and then biochemical activity against Nrf2 is measured in the luminescent read.
% is scaled to controls: 0 for no effect and ±100 for the full control effect; potency is read from the fitted curve at half-maximal effect.

Row | Compound | activity change, negative = inhibition [%] | Potency
1 | C[C@]12CC[C@H](O)CC1=C([N+](=O)[O-])CC1C2CC[C@@]2(C)C1CC[C@@H]2O (stereo not given in full) | 0.87 | –
2 | CCC(=O)OC(Cc1ccccc1)(c1ccccc1)C(C)CN(C)C (stereo not given) | -0.661 | –
3 | CC(=O)c1c(O)n(C2CCCCCC2)c(=O)[nH]c1=O | -21.3 | –
4 | CCn1cc2nc(SCc3ccccc3Cl)n(CCc3ccccc3)c(=O)c2n1 | – | 18.4 µM (active)
5 | C[C@]12CCC3C(CC[C@H]4C[C@@H](O)CC[C@]34C)C1CC[C@@H]2O (stereo not given in full) | -12.6 | –
6 | c1ccc(C(CN2CCCCC2)c2ccccc2)cc1 | 2.82 | –
7 | COC(=O)C1=C(c2ccccc2)C[C@@H]2CC[C@H]1N2C(=O)NCc1ccco1 | 6.49 | –
8 | CCN1C(=O)NC(=O)C2(CCCC2)C1=O | -20.2 | –
9 | O=C1C2(Cl)C3(Cl)C4(Cl)C(Cl)(Cl)C5(Cl)C3(Cl)C1(Cl)C5(Cl)C24Cl (stereo not given) | -14 | –
10 | COC(=O)C1=C(c2ccc3ccccc3c2)C[C@@H]2CC[C@H]1N2C(=O)NCCO | -2.19 | –
11 | C[C@]12CCC3C(CC[C@H]4[C@H](O)[C@H](O)CC[C@]34C)C1CC[C@@H]2O (stereo not given in full) | 2.28 | –
12 | CC12CCC3C(CCC4CC(=O)CCC43C)C1CC(=NO)C2=O (stereo not given) | -13.9 | –
13 | CC[C@H]1CC2CN3CCc4c([nH]c5ccccc45)C(C(=O)OC)(C2)C13 (stereo not given in full) | -5.41 | –
14 | Cn1cc(/C=C/c2nc3ccccc3c(=O)n2-c2ccccc2)c2ccccc21 | -22.8 | –
15 | CN(C)C(=O)Oc1ccc(NC(=O)N2CCOCC2)cc1 | 3.42 | –
16 | CC/C(=N\NC(=O)c1ccccc1O)c1c(O)n(Cc2ccccc2)c(=O)[nH]c1=O | 8.94 | –
17 | CC1CC=CCC12C(=O)NC(=S)NC2=O (stereo not given) | 13.2 | –
18 | Cc1nn(-c2ccccc2)c(C)c1NC(=O)COC(=O)Cc1ccccc1 | -2.94 | –
19 | CC(CC(C#N)(c1ccccc1)c1ccccc1)N1CCCCC1 (stereo not given) | 3.56 | –
20 | Cc1cc(C(=O)OCC(=O)Nc2c(F)cccc2F)c(C)n1C1CC1 | -16.9 | –
21 | O=C1NC(=O)C(Cc2ccccc2)C(=O)N1 | 2.99 | –
22 | COC1=CC=C2[C@H]3Cc4ccc(OC)c5c4[C@@]2(CCN3C)C1O5 (stereo not given in full) | -4.83 | –
23 | CC1CNCCN1c1ccc(Cl)cc1 (stereo not given) | 8.73 | –

Row | Compound | activity change, negative = inhibition [%] | Potency
24 | COC1C(O)C(C)OC(OC2CCC3(C=O)C(CCC4C3CCC3(C)C(C5=CC(=O)OC5)CCC43O)C2)C1O (stereo not given) | – | 0.0231 µM (active)
25 | Cc1ccc(NC(=O)CN(C)CC(=O)Nc2cccc(F)c2)cc1[N+](=O)[O-] | – | 11.6 µM (active)
26 | COC(=O)C1=C(c2c(C)noc2C)C[C@@H]2CC[C@H]1N2C(=O)NCc1ccc2c(c1)OCO2 | -8.27 | –
27 | CC1CCCN1CCC(C(N)=O)(c1ccccc1)c1ccccc1 (stereo not given) | -3.33 | –
28 | CC[C@H]1CN2CCc3cc(OC)c(OC)cc3[C@@H]2C[C@@H]1C[C@H]1NCCc2cc(OC)c(OC)cc21 | – | 0.411 µM (active)
29 | COc1cccc(CN2CCCC(C(=O)c3ccccc3SC)C2)c1O (stereo not given) | -1.57 | –
30 | O=C1C=C(NS(=O)(=O)c2ccccc2)C(=O)c2ccccc21 | – | 23.1 µM (active)
31 | Oc1ccc2c3c1OC1[C@H](O)CC[C@@]4(O)[C@@H](C2)N(CC2CC2)CC[C@]314 (stereo not given in full) | – | inactive
32 | CN1CCC(N(C)Cc2cccnc2)CC1 | -8.41 | –
33 | O=c1[nH]c(CN2CC=C(c3ccccc3)CC2)nc2scc(-c3cccs3)c12 | 0.416 | –
34 | CCC(C)(O)C(=O)OC1C(=O)OC2CC3C(C)=CC(=O)C(O)C3(C)C3C4(O)OCC23C1C(C)C4O (stereo not given) | – | 0.58 µM (active)
35 | COC(=O)[C@@H]1C(OC(=O)c2ccccc2)CC2CCC1N2C (stereo not given in full) | 0.299 | –
36 | O=C1NC(=O)C(CCOc2ccccc2)(CCc2ccccc2)C(=O)N1 | -22.3 | –
37 | C[C@]12CC[C@H](O)C[C@H]1CC[C@@H]1C2CC[C@]2(C)[C@@H](C3=CC(=O)OC3)[C@@H](O)C[C@]12O (stereo not given in full) | – | 1.84 µM (active)
38 | CC=C(C)C(=O)OC1CCN2CC=C(COC(=O)C(O)(C(C)OC)C(C)(C)O)C12 (stereo not given) | -9.73 | –
39 | CCOc1ccc(CNC(=O)c2cccc(Nc3nc4ccccc4n4nnnc34)c2)cc1OC | – | 7.31 µM (active)
40 | CNCC(O)c1cc(F)c(OCc2ccccc2)c(OCc2ccccc2)c1F (stereo not given) | 12.1 | –
41 | C[C@]12CCCCC1=CC(=O)C1C2CC[C@@]2(C)C1C[C@@H](F)[C@@H]2O (stereo not given in full) | -20 | –
42 | CCCCCCCCCCCCn1ccc(=N)cc1 | – | 20.6 µM (active)
43 | C[C@]12CCC3C(CC[C@H]4C[C@@H](O)CC[C@]34C)C1C[C@@H](O)[C@H]2O (stereo not given in full) | -26.4 | –
44 | c1cc2c(cc1C1OCC3C(c4ccc5c(c4)OCO5)OCC13)OCO2 (stereo not given) | -12.8 | –
45 | COc1ccc(NC(=O)c2cn(CCC#N)nc2-c2ccc([N+](=O)[O-])cc2)cc1 | 2.75 | –
